# Measured values reported in paper PMC6602471.
# The full ranking holds about 1,300 sequences; the median of “log fluorescence intensity” is about 8.9, and the highest 2% start at about 13. The sample holds the highest values, similar sequences and a random draw of the others, so the mix is not that of the screen.
# Molecular target: T1, ELK1 (Homo sapiens, UniProt P19419 1-428)
# T1 sequence: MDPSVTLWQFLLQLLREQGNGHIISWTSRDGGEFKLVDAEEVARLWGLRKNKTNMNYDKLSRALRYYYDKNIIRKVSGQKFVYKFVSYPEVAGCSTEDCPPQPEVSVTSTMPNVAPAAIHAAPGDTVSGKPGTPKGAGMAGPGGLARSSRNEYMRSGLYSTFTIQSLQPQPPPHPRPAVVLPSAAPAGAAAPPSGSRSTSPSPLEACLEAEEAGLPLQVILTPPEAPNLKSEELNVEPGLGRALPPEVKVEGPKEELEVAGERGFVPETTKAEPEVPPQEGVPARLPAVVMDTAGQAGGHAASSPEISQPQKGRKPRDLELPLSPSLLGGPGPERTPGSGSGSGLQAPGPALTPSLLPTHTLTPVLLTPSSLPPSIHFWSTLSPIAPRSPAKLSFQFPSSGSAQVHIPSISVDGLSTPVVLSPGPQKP
# Test: custom PBM; custom protein-binding microarray; buffer, salt, pH and temperature not stated; high values mean tight binding
# Details: dsDNA, one strand shown
row,Sequence,binding signal
1,CGGAAGTGTCGTAAACGTCGGATATCCGGTTCTTCTGTCTTGATTCGCTTGACGCTGCTG,12.4 log fluorescence intensity
2,CGGACGTGTCGTAAACGTCGGATATCCGGTTCTTCTGTCTTGATTCGCTTGACGCTGCTG,12.2 log fluorescence intensity
3,TAAAGGGAAGGCGGTTGTGGTAGTTCCGGGTATTAAGTCTTGATTCGCTTGACGCTGCTG,11.5 log fluorescence intensity
4,CGGAAGTGTCGTAAATGTCGGATATCCGGTTCTTCTGTCTTGATTCGCTTGACGCTGCTG,12.7 log fluorescence intensity
5,CGGAAGTGTCGTAAAGGTCGGATATCCGGTTCTTCTGTCTTGATTCGCTTGACGCTGCTG,12.4 log fluorescence intensity
6,TAGAGGGAAGACGGTTGTGGTAGTTCCGGGTATTAAGTCTTGATTCGCTTGACGCTGCTG,11.2 log fluorescence intensity
7,CGGAAGTGTCGTAAACGTCGGATATCCGGTCCTTCTGTCTTGATTCGCTTGACGCTGCTG,12.6 log fluorescence intensity
8,CGGAAGTGTCGTAAACGTCGGATATACGGTTCTTCTGTCTTGATTCGCTTGACGCTGCTG,9.29 log fluorescence intensity
9,GTGTATAGGATCCCATCCAACACACGTATTAAAATGGTCTTGATTCGCTTGACGCTGCTG,9.05 log fluorescence intensity
10,GATTAATATCTGCCCTTATTCGCACGTGCCATAACAGTCTTGATTCGCTTGACGCTGCTG,8.95 log fluorescence intensity
11,GTGTATAGGATCCCATCCAACACACGTGATAAAATGGTCTTGATTCGCTTGACGCTGCTG,8.94 log fluorescence intensity
12,TCCGGCTACAAGCTCCACCCACTTCAGGCCTTGTAGGTCTTGATTCGCTTGACGCTGCTG,8.93 log fluorescence intensity
13,CAGCATAGGACTTCTTCCCTGAAGCAAGTGATAACCGTCTTGATTCGCTTGACGCTGCTG,8.97 log fluorescence intensity
14,TAAAGGGAAGACGCTTGTGGTAGTTCCGGGTATTAAGTCTTGATTCGCTTGACGCTGCTG,11 log fluorescence intensity
15,CAGCATAGGACTTCTTCCCTGAAGCAATTGATAACTGTCTTGATTCGCTTGACGCTGCTG,8.96 log fluorescence intensity
16,CGGAAGCGTCGTAAACGTCGGATATCCGGTTCTTCTGTCTTGATTCGCTTGACGCTGCTG,12.5 log fluorescence intensity
17,TAAAGGGAAGACGGTTGTGGTAGTTCCGGGGATTAAGTCTTGATTCGCTTGACGCTGCTG,10.9 log fluorescence intensity
18,TAAAGGGAACACGGTTGTGGTAGTTCCGGGTATTAAGTCTTGATTCGCTTGACGCTGCTG,11.2 log fluorescence intensity
19,GCTGCTGCGGTGCATACCCCACCGGATGTGCCCCCGGTCTTGATTCGCTTGACGCTGCTG,10.2 log fluorescence intensity
20,TCCGGTTACCAGCTCCACCCACTTCAGGCCTTGTAGGTCTTGATTCGCTTGACGCTGCTG,8.91 log fluorescence intensity
21,CAGAAGTGTCGTAAACGTCGGATATCCGGTTCTTCTGTCTTGATTCGCTTGACGCTGCTG,12.6 log fluorescence intensity

row,Sequence,binding signal
1,CTGGGACTTGACCCAAATCTGCCACGTGGGTCGTTTGTCTTGATTCGCTTGACGCTGCTG,9 log fluorescence intensity
2,TCCGGCTACCAGCTCCACCCACTTCAGTCCTTGTAGGTCTTGATTCGCTTGACGCTGCTG,9.06 log fluorescence intensity
3,CGGAAGTGTCGTAAACGTCGGATATCCGGTTCTTGTGTCTTGATTCGCTTGACGCTGCTG,12.6 log fluorescence intensity
4,TAAAGGGAAGACGGATGTGGTAGTTCCGGGTATTAAGTCTTGATTCGCTTGACGCTGCTG,12.6 log fluorescence intensity
5,GATTAATTTCTGCCATTATTCGCACGTGCCATAACAGTCTTGATTCGCTTGACGCTGCTG,8.92 log fluorescence intensity
6,CACAATTTTTACAGTAATGTAGTACGCGTAACTCCTGTCTTGATTCGCTTGACGCTGCTG,9.01 log fluorescence intensity
7,CGGAAGTGTCGTAAACGTCGGATATCCGGTTCTTCCGTCTTGATTCGCTTGACGCTGCTG,13 log fluorescence intensity
8,TAAAGGGAAGACGGTTGTGGTAGTTCCGGGTACTAAGTCTTGATTCGCTTGACGCTGCTG,11.3 log fluorescence intensity
9,CAGCATAGGACTCCTTCCCTGAAGCAATTGATAACCGTCTTGATTCGCTTGACGCTGCTG,8.92 log fluorescence intensity
10,GGAAAAAGGCCCAGGGTAACTCCGGAAGTGGGCTTAGTCTTGATTCGCTTGACGCTGCTG,10.4 log fluorescence intensity
11,GATTTATTTCTGCCCTTATTCGCACGTGCCATAACAGTCTTGATTCGCTTGACGCTGCTG,8.91 log fluorescence intensity
12,TCCGGCTACCAGCTCCACCCACTTCATGCCTTGTAGGTCTTGATTCGCTTGACGCTGCTG,8.92 log fluorescence intensity
13,CAGCATAGGACTTCTTCCCTGAAGCAATAGATAACCGTCTTGATTCGCTTGACGCTGCTG,8.97 log fluorescence intensity
14,CAGCATAGGACTTCTTCCCTGAAACAATTGATAACCGTCTTGATTCGCTTGACGCTGCTG,8.97 log fluorescence intensity
15,TAAAGGGAAGACGGTTGTGGTGGTTCCGGGTATTAAGTCTTGATTCGCTTGACGCTGCTG,11.1 log fluorescence intensity
16,CGGAAGTGTAGTAAACGTCGGATATCCGGTTCTTCTGTCTTGATTCGCTTGACGCTGCTG,12.1 log fluorescence intensity
17,GCTGCCGCGGTGCATACCCCACCGGATGTGACCCCGGTCTTGATTCGCTTGACGCTGCTG,10.5 log fluorescence intensity
18,CGGAAGTGTCGTAAACATCGGATATCCGGTTCTTCTGTCTTGATTCGCTTGACGCTGCTG,12.6 log fluorescence intensity
19,CTGGGACTTGACCCAACTCTGCTACGTGGGTCGTTTGTCTTGATTCGCTTGACGCTGCTG,8.94 log fluorescence intensity
20,CTGGGACTTGACCTAACTCTGCCACGTGGGTCGTTTGTCTTGATTCGCTTGACGCTGCTG,8.92 log fluorescence intensity
21,TACTAACTTATATATGCGAATGCACATGAATAGACCGTCTTGATTCGCTTGACGCTGCTG,8.93 log fluorescence intensity

row,Sequence,binding signal
1,GTGTATAGGATCCCATTCAACACACGTGTTAAAATGGTCTTGATTCGCTTGACGCTGCTG,8.9 log fluorescence intensity
2,CGCAAGTGTCGTAAACGTCGGATATCCGGTTCTTCTGTCTTGATTCGCTTGACGCTGCTG,12.6 log fluorescence intensity
3,TCCGGCTACCAGGTCCACCCACTTCAGGCCTTGTAGGTCTTGATTCGCTTGACGCTGCTG,8.9 log fluorescence intensity
4,GTGTCTAGGATCCCATCCAACACACGTGTTAAAATGGTCTTGATTCGCTTGACGCTGCTG,8.94 log fluorescence intensity
5,CACAATTTTTACAGTAATGTAGCATGCGTAACTCCTGTCTTGATTCGCTTGACGCTGCTG,8.94 log fluorescence intensity
6,CGGAAGTGTCGCAAACGTCGGATATCCGGTTCTTCTGTCTTGATTCGCTTGACGCTGCTG,12.5 log fluorescence intensity
7,GGAAAAAGGCCCAGGGTACCACCGGAAGTGGGCTTAGTCTTGATTCGCTTGACGCTGCTG,11.1 log fluorescence intensity
8,CGGAAGTGTCGTAAACGTCGGATATCCGGTTCTTTTGTCTTGATTCGCTTGACGCTGCTG,12.5 log fluorescence intensity
9,GGAAAAAGGCCCGGGGTAACACCGGAAGTGGGCTTAGTCTTGATTCGCTTGACGCTGCTG,11.8 log fluorescence intensity
10,CGGGAGTGTCGTAAACGTCGGATATCCGGTTCTTCTGTCTTGATTCGCTTGACGCTGCTG,12.1 log fluorescence intensity
11,CGGATGTGTCGTAAACGTCGGATATCCGGTTCTTCTGTCTTGATTCGCTTGACGCTGCTG,12.2 log fluorescence intensity
12,CGGAAGTGTCGTAAACGACGGATATCCGGTTCTTCTGTCTTGATTCGCTTGACGCTGCTG,12.7 log fluorescence intensity
13,TAAAGGGAAGACGGTTGTGGTTGTTCCGGGTATTAAGTCTTGATTCGCTTGACGCTGCTG,10.5 log fluorescence intensity
14,CGGAAGTGTCGTAAACGCCGGATATCCGGTTCTTCTGTCTTGATTCGCTTGACGCTGCTG,13.3 log fluorescence intensity
15,GCTGCTGCGGTGCATAGCCCACCGGATGTGACCCCGGTCTTGATTCGCTTGACGCTGCTG,10.4 log fluorescence intensity
16,CGGAAGTGTCGTAAACGTCGGATATCCGGTGCTTCTGTCTTGATTCGCTTGACGCTGCTG,12.5 log fluorescence intensity
17,CGGAAGTGTGGTAAACGTCGGATATCCGGTTCTTCTGTCTTGATTCGCTTGACGCTGCTG,12 log fluorescence intensity
18,GGAAAAAGGCCCAGGGTAACACCGGAATTGGGCTTAGTCTTGATTCGCTTGACGCTGCTG,9.46 log fluorescence intensity
19,CGGAAGTGTCGTAAACGTCGGATATCCGGTTCCTCTGTCTTGATTCGCTTGACGCTGCTG,12.5 log fluorescence intensity
20,CACAATTTTTACAGTAATGTAGCACGCGTAGCTCCTGTCTTGATTCGCTTGACGCTGCTG,9.06 log fluorescence intensity
21,CGGAAGTGTCGTAAACGTCGGATATCCGGTTCTTCAGTCTTGATTCGCTTGACGCTGCTG,12.6 log fluorescence intensity

row,Sequence,binding signal
1,CCGAAGTGTCGTAAACGTCGGATATCCGGTTCTTCTGTCTTGATTCGCTTGACGCTGCTG,12.6 log fluorescence intensity
2,GGAAAAAGGCCCAGGGTAACACAGGAAGTGGGCTTAGTCTTGATTCGCTTGACGCTGCTG,9.55 log fluorescence intensity
3,CAGCATAGTACTTCTTCCCTGAAGCAATTGATAACCGTCTTGATTCGCTTGACGCTGCTG,8.98 log fluorescence intensity
4,GATTAATTTCCGCCCTTATTCGCACGTGCCATAACAGTCTTGATTCGCTTGACGCTGCTG,12.5 log fluorescence intensity
5,GGAAAAAGGCCCAGGGTAACACCGGAAGCGGGCTTAGTCTTGATTCGCTTGACGCTGCTG,10.5 log fluorescence intensity
6,CTGCATAGGACTTCTTCCCTGAAGCAATTGATAACCGTCTTGATTCGCTTGACGCTGCTG,8.94 log fluorescence intensity
7,CTGAAGTGTCGTAAACGTCGGATATCCGGTTCTTCTGTCTTGATTCGCTTGACGCTGCTG,12.3 log fluorescence intensity
8,CAGCATAGGACTTCTTCCCTGAAGCAATTGATACCCGTCTTGATTCGCTTGACGCTGCTG,8.91 log fluorescence intensity
9,GCTCCTGCGGTGCATACCCCACCGGATGTGACCCCGGTCTTGATTCGCTTGACGCTGCTG,10.3 log fluorescence intensity
10,GGAAAAAGGCCCAGGGCAACACCGGAAGTGGGCTTAGTCTTGATTCGCTTGACGCTGCTG,10.9 log fluorescence intensity
11,CGGAAGTGTCGTAAACGTCGGATATCCGGTTCTTCGGTCTTGATTCGCTTGACGCTGCTG,12.4 log fluorescence intensity
12,TACTGACTTATATATCCGAATGCACATGAATAGACCGTCTTGATTCGCTTGACGCTGCTG,9.23 log fluorescence intensity
13,GCTGATGCGGTGCATACCCCACCGGATGTGACCCCGGTCTTGATTCGCTTGACGCTGCTG,10.2 log fluorescence intensity
14,TAAAGGGAAGACGGTTGTGGTAGTTCCGGGAATTAAGTCTTGATTCGCTTGACGCTGCTG,11.2 log fluorescence intensity
15,GATTAATTTCTTCCCTTATTCGCACGTGCCATAACAGTCTTGATTCGCTTGACGCTGCTG,9.19 log fluorescence intensity
16,GGAAAAAGGCCCAGGGTAACCCCGGAAGTGGGCTTAGTCTTGATTCGCTTGACGCTGCTG,10.5 log fluorescence intensity
17,GATTAATTTCTGCCCTTATTCGCACGTGCCCTAACAGTCTTGATTCGCTTGACGCTGCTG,8.97 log fluorescence intensity
18,CGGGGACTTGACCCAACTCTGCCACGTGGGTCGTTTGTCTTGATTCGCTTGACGCTGCTG,8.96 log fluorescence intensity
